Source: the supplement of paper PMC4466140

B1: unnamed (peptide)
chain: QNTPPLPPKPKSPHL

Molecular target: AgAbp1
Experiment: SPOT peptide array binding signal intensity (averaged, normalized) (arbitrary units (background-subtracted, floor 0; scale differs between SH3 domains)); higher = stronger binding of the SH3 domain to the peptide
Protocol: (§1)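 GST-tagged SH3 domains from S. cerevisiae (Sc), A. gossypii (Ag), C. albicans (Ca) and S. pombe (Sp) were incubated at 10 ug/ml overnight at 4 C on cellulose SPOT membranes carrying 292 synthetic 15-mer peptides mined from the S. cerevisiae proteome (cysteines replaced by serines). Binding was detected with anti-GST antibody, HRP secondary and chemiluminescence, quantified with Genespotter, and reported as normalized spot intensities averaged over biological replicates.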

| Binder | SPOT peptide array binding signal intensity |
| --- | --- |
| B1 | 29 |

Molecular target: AgBbc1
Experiment: as above
Protocol: as §1

| Binder | SPOT peptide array binding signal intensity |
| --- | --- |
| B1 | 4.75 |

Molecular target: AgBem1-D1
Experiment: as above
Protocol: as §1

| Binder | SPOT peptide array binding signal intensity |
| --- | --- |
| B1 | ≤ 0 |

Molecular target: AgBzz1-D1
Experiment: as above
Protocol: as §1

| Binder | SPOT peptide array binding signal intensity |
| --- | --- |
| B1 | 30 |

Molecular target: AgBzz1-D2
Experiment: as above
Protocol: as §1

| Binder | SPOT peptide array binding signal intensity |
| --- | --- |
| B1 | 38 |

Molecular target: AgCyk3
Experiment: as above
Protocol: as §1

| Binder | SPOT peptide array binding signal intensity |
| --- | --- |
| B1 | ≤ 0 |

Molecular target: AgFus1
Experiment: as above
Protocol: as §1

| Binder | SPOT peptide array binding signal intensity |
| --- | --- |
| B1 | 17.5 |

Molecular target: AgHof1
Experiment: as above
Protocol: as §1

| Binder | SPOT peptide array binding signal intensity |
| --- | --- |
| B1 | 777 |

Molecular target: AgHse1
Experiment: as above
Protocol: as §1

| Binder | SPOT peptide array binding signal intensity |
| --- | --- |
| B1 | 39.5 |

Molecular target: AgLsb1
Experiment: as above
Protocol: as §1

| Binder | SPOT peptide array binding signal intensity |
| --- | --- |
| B1 | 1 |

Molecular target: AgLsb4
Experiment: as above
Protocol: as §1

| Binder | SPOT peptide array binding signal intensity |
| --- | --- |
| B1 | 60.5 |

Molecular target: AgMyo5
Experiment: as above
Protocol: as §1

| Binder | SPOT peptide array binding signal intensity |
| --- | --- |
| B1 | ≤ 0 |

Molecular target: AgNbp2
Experiment: as above
Protocol: as §1

| Binder | SPOT peptide array binding signal intensity |
| --- | --- |
| B1 | 6.5 |

Molecular target: AgRvs167
Experiment: as above
Protocol: as §1

| Binder | SPOT peptide array binding signal intensity |
| --- | --- |
| B1 | 1 |

Molecular target: AgSho1
Experiment: as above
Protocol: as §1

| Binder | SPOT peptide array binding signal intensity |
| --- | --- |
| B1 | 54 |

Molecular target: AgSla1-D1-D2
Experiment: as above
Protocol: as §1

| Binder | SPOT peptide array binding signal intensity |
| --- | --- |
| B1 | 2 |

Molecular target: AgSla1-D3
Experiment: as above
Protocol: as §1

| Binder | SPOT peptide array binding signal intensity |
| --- | --- |
| B1 | 1.5 |

Molecular target: CaAbp1-D1
Experiment: as above
Protocol: as §1

| Binder | SPOT peptide array binding signal intensity |
| --- | --- |
| B1 | 55 |

Molecular target: CaAbp1-D2
Experiment: as above
Protocol: as §1

| Binder | SPOT peptide array binding signal intensity |
| --- | --- |
| B1 | 226 |

Molecular target: CaBbc1
Experiment: as above
Protocol: as §1

| Binder | SPOT peptide array binding signal intensity |
| --- | --- |
| B1 | 41.5 |

Molecular target: CaBem1-D1
Experiment: as above
Protocol: as §1

| Binder | SPOT peptide array binding signal intensity |
| --- | --- |
| B1 | ≤ 0 |

Molecular target: CaBzz1-D1
Experiment: as above
Protocol: as §1

| Binder | SPOT peptide array binding signal intensity |
| --- | --- |
| B1 | 46.5 |

Molecular target: CaBzz1-D2
Experiment: as above
Protocol: as §1

| Binder | SPOT peptide array binding signal intensity |
| --- | --- |
| B1 | 48.2 |

Molecular target: CaCyk3
Experiment: as above
Protocol: as §1

| Binder | SPOT peptide array binding signal intensity |
| --- | --- |
| B1 | 1 |

Molecular target: CaFus1
Experiment: as above
Protocol: as §1

| Binder | SPOT peptide array binding signal intensity |
| --- | --- |
| B1 | ≤ 0 |

Molecular target: CaHof1
Experiment: as above
Protocol: as §1

| Binder | SPOT peptide array binding signal intensity |
| --- | --- |
| B1 | 3 |

Molecular target: CaHse1
Experiment: as above
Protocol: as §1

| Binder | SPOT peptide array binding signal intensity |
| --- | --- |
| B1 | 1110 |

Molecular target: CaLsb1
Experiment: as above
Protocol: as §1

| Binder | SPOT peptide array binding signal intensity |
| --- | --- |
| B1 | 0.5 |

Molecular target: CaLsb4
Experiment: as above
Protocol: as §1

| Binder | SPOT peptide array binding signal intensity |
| --- | --- |
| B1 | 521 |

Molecular target: CaMyo5
Experiment: as above
Protocol: as §1

| Binder | SPOT peptide array binding signal intensity |
| --- | --- |
| B1 | 4 |

Molecular target: CaNbp2
Experiment: as above
Protocol: as §1

| Binder | SPOT peptide array binding signal intensity |
| --- | --- |
| B1 | ≤ 0 |

Molecular target: CaRvs167
Experiment: as above
Protocol: as §1

| Binder | SPOT peptide array binding signal intensity |
| --- | --- |
| B1 | 5.67 |

Molecular target: CaRvs167-3
Experiment: as above
Protocol: as §1

| Binder | SPOT peptide array binding signal intensity |
| --- | --- |
| B1 | 6 |

Molecular target: CaSho1
Experiment: as above
Protocol: as §1

| Binder | SPOT peptide array binding signal intensity |
| --- | --- |
| B1 | 81 |

Molecular target: CaSla1-D1-D2
Experiment: as above
Protocol: as §1

| Binder | SPOT peptide array binding signal intensity |
| --- | --- |
| B1 | ≤ 0 |

Molecular target: CaSla1-D3
Experiment: as above
Protocol: as §1

| Binder | SPOT peptide array binding signal intensity |
| --- | --- |
| B1 | 3.5 |

Molecular target: ScAbp1
Experiment: as above
Protocol: as §1

| Binder | SPOT peptide array binding signal intensity |
| --- | --- |
| B1 | ≤ 0 |

Molecular target: ScBbc1
Experiment: as above
Protocol: as §1

| Binder | SPOT peptide array binding signal intensity |
| --- | --- |
| B1 | ≤ 0 |

Molecular target: ScBem1-D1
Experiment: as above
Protocol: as §1

| Binder | SPOT peptide array binding signal intensity |
| --- | --- |
| B1 | ≤ 0 |

Molecular target: ScBzz1-D1
Experiment: as above
Protocol: as §1

| Binder | SPOT peptide array binding signal intensity |
| --- | --- |
| B1 | ≤ 0 |

Molecular target: ScBzz1-D2
Experiment: as above
Protocol: as §1

| Binder | SPOT peptide array binding signal intensity |
| --- | --- |
| B1 | 4 |

Molecular target: ScCyk3
Experiment: as above
Protocol: as §1

| Binder | SPOT peptide array binding signal intensity |
| --- | --- |
| B1 | 1 |

Molecular target: ScFus1
Experiment: as above
Protocol: as §1

| Binder | SPOT peptide array binding signal intensity |
| --- | --- |
| B1 | 21 |

Molecular target: ScHof1
Experiment: as above
Protocol: as §1

| Binder | SPOT peptide array binding signal intensity |
| --- | --- |
| B1 | 196 |

Molecular target: ScHse1
Experiment: as above
Protocol: as §1

| Binder | SPOT peptide array binding signal intensity |
| --- | --- |
| B1 | ≤ 0 |

Molecular target: ScLsb1
Experiment: as above
Protocol: as §1

| Binder | SPOT peptide array binding signal intensity |
| --- | --- |
| B1 | 1 |

Molecular target: ScLsb2
Experiment: as above
Protocol: as §1

| Binder | SPOT peptide array binding signal intensity |
| --- | --- |
| B1 | 1 |

Molecular target: ScLsb3
Experiment: as above
Protocol: as §1

| Binder | SPOT peptide array binding signal intensity |
| --- | --- |
| B1 | 4390 |

Molecular target: ScLsb4
Experiment: as above
Protocol: as §1

| Binder | SPOT peptide array binding signal intensity |
| --- | --- |
| B1 | 52 |

Molecular target: ScMyo3
Experiment: as above
Protocol: as §1

| Binder | SPOT peptide array binding signal intensity |
| --- | --- |
| B1 | 2 |

Molecular target: ScMyo5
Experiment: as above
Protocol: as §1

| Binder | SPOT peptide array binding signal intensity |
| --- | --- |
| B1 | ≤ 0 |

Molecular target: ScNbp2
Experiment: as above
Protocol: as §1

| Binder | SPOT peptide array binding signal intensity |
| --- | --- |
| B1 | 7.5 |

Molecular target: ScPex13
Experiment: as above
Protocol: as §1

| Binder | SPOT peptide array binding signal intensity |
| --- | --- |
| B1 | 1360 |

Molecular target: ScRvs167
Experiment: as above
Protocol: as §1

| Binder | SPOT peptide array binding signal intensity |
| --- | --- |
| B1 | 57.2 |

Molecular target: ScSho1
Experiment: as above
Protocol: as §1

| Binder | SPOT peptide array binding signal intensity |
| --- | --- |
| B1 | 268 |

Molecular target: ScSla1-D1-D2
Experiment: as above
Protocol: as §1

| Binder | SPOT peptide array binding signal intensity |
| --- | --- |
| B1 | ≤ 0 |

Molecular target: ScSla1-D3
Experiment: as above
Protocol: as §1

| Binder | SPOT peptide array binding signal intensity |
| --- | --- |
| B1 | 4.5 |

Molecular target: SpAbp1-D1
Experiment: as above
Protocol: as §1

| Binder | SPOT peptide array binding signal intensity |
| --- | --- |
| B1 | ≤ 0 |

Molecular target: SpBbc1
Experiment: as above
Protocol: as §1

| Binder | SPOT peptide array binding signal intensity |
| --- | --- |
| B1 | ≤ 0 |

Molecular target: SpBzz1-D1
Experiment: as above
Protocol: as §1

| Binder | SPOT peptide array binding signal intensity |
| --- | --- |
| B1 | 302 |

Molecular target: SpBzz1-D2
Experiment: as above
Protocol: as §1

| Binder | SPOT peptide array binding signal intensity |
| --- | --- |
| B1 | 2.5 |

Molecular target: SpCyk3
Experiment: as above
Protocol: as §1

| Binder | SPOT peptide array binding signal intensity |
| --- | --- |
| B1 | ≤ 0 |

Molecular target: SpHof1
Experiment: as above
Protocol: as §1

| Binder | SPOT peptide array binding signal intensity |
| --- | --- |
| B1 | ≤ 0 |

Molecular target: SpHof1-2
Experiment: as above
Protocol: as §1

| Binder | SPOT peptide array binding signal intensity |
| --- | --- |
| B1 | 11.2 |

Molecular target: SpHof1-3
Experiment: as above
Protocol: as §1

| Binder | SPOT peptide array binding signal intensity |
| --- | --- |
| B1 | 28.8 |

Molecular target: SpHse1
Experiment: as above
Protocol: as §1

| Binder | SPOT peptide array binding signal intensity |
| --- | --- |
| B1 | 16 |

Molecular target: SpLsb1
Experiment: as above
Protocol: as §1

| Binder | SPOT peptide array binding signal intensity |
| --- | --- |
| B1 | 956 |

Molecular target: SpLsb4
Experiment: as above
Protocol: as §1

| Binder | SPOT peptide array binding signal intensity |
| --- | --- |
| B1 | 1280 |

Molecular target: SpMyo1
Experiment: as above
Protocol: as §1

| Binder | SPOT peptide array binding signal intensity |
| --- | --- |
| B1 | 19.5 |

Molecular target: SpNbp2
Experiment: as above
Protocol: as §1

| Binder | SPOT peptide array binding signal intensity |
| --- | --- |
| B1 | 42 |

Molecular target: SpPex13
Experiment: as above
Protocol: as §1

| Binder | SPOT peptide array binding signal intensity |
| --- | --- |
| B1 | 0.5 |

Molecular target: SpRvs167
Experiment: as above
Protocol: as §1

| Binder | SPOT peptide array binding signal intensity |
| --- | --- |
| B1 | 1090 |

Molecular target: SpSla1-D1-D2
Experiment: as above
Protocol: as §1

| Binder | SPOT peptide array binding signal intensity |
| --- | --- |
| B1 | ≤ 0 |

Molecular target: SpSla1-D3
Experiment: as above
Protocol: as §1

| Binder | SPOT peptide array binding signal intensity |
| --- | --- |
| B1 | 3 |
